# A3A deaminase: APOBEC3A ssDNA deaminase inhibitors, primary screen, selectivity assay for APOBEC3G inhibitor project, biochemical, FAM/TAMRA oligo cleavage fluorescence | DNA dC->dU-editing enzyme APOBEC-3A (Homo sapiens), P31941 | recombinant A3A, FAM/TAMRA ssDNA deamination fluorescence | inhibition, % at 20 µM | actives 0.41% (n = 330,000) | AID 493011, 2011;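 active = at least 40% inhibition at 20 µM here, with at most 30% in a related deaminase screen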;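 note: plate controls were A3A with DMSO for no effect and wells lacking A3A enzyme for full effect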
# Target sequence (P31941 whole entry, looked up): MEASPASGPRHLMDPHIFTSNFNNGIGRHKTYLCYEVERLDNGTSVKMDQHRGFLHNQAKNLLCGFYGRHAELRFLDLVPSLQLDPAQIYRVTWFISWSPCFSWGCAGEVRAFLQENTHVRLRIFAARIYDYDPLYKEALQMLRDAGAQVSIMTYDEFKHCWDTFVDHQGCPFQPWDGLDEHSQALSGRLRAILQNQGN
# ALR H2O2 inh: inhibitors of human ALR sulfhydryl oxidase, primary screen, biochemical, H2O2 detection, HRP-luminol luminescence, single point; purified ALR, DTT oxidation; FAD-linked sulfhydryl oxidase ALR (Homo sapiens), P55789; inhibition, % (concentration not given with the values); actives 3.8% (n = 290,000);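 active = mean replicate inhibition above about 79%, with every replicate also reaching it, limit read from the data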
# aDG glyco up: activators of alpha-DG glycosylation, primary screen, uHTS, Pro5-aDG cells, AlphaScreen. actives 0.22% (n = 360,000). activation, % at 10 µM. alpha-DG glycosylation AlphaScreen (IIH6); 0% Pro5, 100% B10-LARGE cell signal;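 active = activation of at least 8% versus controls, or a plate z-score of at least 8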;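 note: Pro5 are CHO cells carrying HIG-tagged alpha-DG that lacks glycosylation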
# A3G deaminase: APOBEC3G DNA deaminase inhibitors, primary screen, biochemical, fluorescence, single-stranded DNA substrate, uHTS; DNA dC->dU-editing enzyme APOBEC-3G (Homo sapiens), Q9HC16; recombinant A3G, ssDNA deamination FAM/TAMRA fluorescence; inhibition, % at 20 µM; actives 0.28% (n = 330,000);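 active = inhibition of at least 40% at 20 µM, with no more than 30% in the related APOBEC3A deaminase screen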;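 note: plate controls were DMSO wells with A3G for no effect and wells lacking A3G enzyme for full effect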
# rCAG binder: binders of r(CAG) RNA repeats, primary screen, biochemical, fluorescence | inhibition, % at 3 µM | actives 1.3% (n = 370,000) | AID 651821, 2012 | r(CAG) RNA repeat, TO-PRO-1 dye displacement fluorescence;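 active = inhibition above the plate cutoff, the mean of all test compounds on that plate plus 3 SD, cut at about 35% in these data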;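 note: 0% = DMSO alone and 100% = 100 µM mitoxantrone as full dye displacement; higher means more dye released from RNA so lower well fluorescence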
# PHOSPHO1 block: PubChem AID 1565; actives 1.1% (n = 290,000); Phosphoethanolamine/phosphocholine phosphatase (Homo sapiens), Q8TCT1; inhibition, % at 13.3 µM; recombinant PHOSPHO1, absorbance phosphatase assay; in the data active = inhibition above about 60%
# Target sequence (Q8TCT1 whole entry, looked up): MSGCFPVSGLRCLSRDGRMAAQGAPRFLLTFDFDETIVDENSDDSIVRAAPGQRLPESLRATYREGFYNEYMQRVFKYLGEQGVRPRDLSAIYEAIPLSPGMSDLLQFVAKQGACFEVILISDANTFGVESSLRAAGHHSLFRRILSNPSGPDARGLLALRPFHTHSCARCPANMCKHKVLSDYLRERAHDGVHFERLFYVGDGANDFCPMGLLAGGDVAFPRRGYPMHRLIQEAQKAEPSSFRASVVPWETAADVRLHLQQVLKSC
# Active calls of the source: *; x = no result given. An excerpt weighted towards active compounds, which were near 5.4% of everything screened.
SMILES,A3A deaminase,ALR H2O2 inh,aDG glyco up,A3G deaminase,rCAG binder,PHOSPHO1 block
Cc1ccc(S(=O)(=O)N2CCN(C(=O)CSc3ncn[nH]3)CC2)c(C)c1,2,-6,0,-12,-4,x
O=c1c2cc3cc4c(cc3nc2ncn1Cc1cccnc1)OCO4,x,x,x,x,8,x
C[C@H](O)[C@@H]1CN2CCc3ccc(-c4ccc5c(c4)OCO5)cc3[C@@H]2C[C@@H]1N(C)C(=O)Nc1ccccc1,x,x,x,x,3,x
COc1cccc(CNC(=O)Cn2cccc2C(=O)c2ccccc2C)c1,-3,0,0,-4,-4,64*
COc1ccccc1Cc1c(-c2ccc(F)cc2)nc2c3ccccc3ccn12,x,x,x,x,7,x
CC(C)n1c(CN(C)c2ccccc2)nc2ccccc21,-3,97*,1,-3,-2,x
NC(c1csc(NC(=O)Nc2ccccc2Cl)n1)C1CCCCC1 (configuration not stated),x,x,-1,x,23,x
CC1Oc2ccccc2C=C1/C=N/Nc1ccc(C(=O)O)cc1 (configuration not stated),-8,92*,0,3,29,24
O=C(c1cc(Cl)cc(Cl)c1)N1CC[C@H]2[C@H](CCCN2Cc2cc(F)cc(F)c2)C1,x,x,x,x,-1,x
C/C(=N\Nc1nccnc1Cl)c1ccc(O)cc1,-6,93*,0,-7,-2,36
COC(=O)CC1=NN(c2nc3ccccc3s2)C(=O)/C1=C/N(C)C,-1,96*,0,-5,13,0
CC(C)N1CCCCC(NC(=O)c2ccc(Cl)cc2Cl)C1=O (configuration not stated),x,x,x,x,4,x
O=C(NCCc1ccccc1)OCc1cn(Cc2cccc(C(F)(F)F)c2)nn1,x,x,x,x,-2,x
COc1ccc(-c2cc(C(F)(F)F)nc(S(=O)(=O)CCC(=O)N3CCOCC3)n2)cc1,-3,90*,0,-7,0,9
COc1ccc(N2CSC3=C(C#N)C(c4cc(OC)c(OC)cc4OC)CC(=O)N3C2)c(OC)c1 (configuration not stated),34,-44,0,18,23,93*
CC(C)c1ccc(Oc2cccc(C(=O)/C(C#N)=C/N(C)C)c2)cc1,-4,98*,0,-3,33,0
CC1CCCN(c2ccc(N)cc2C(N)=O)C1 (configuration not stated),-2,98*,0,-4,3,-3
Cc1ccc(CSc2nnc(-c3ccccc3)n2Cc2ccco2)cc1,x,x,x,x,2,x
CCCCc1nc(N2CCOCC2)c(C#N)c2c1COC(C)(C)C2,5,100*,0,9,-9,24
CCc1nnc2n1N=C(c1ccc(Cl)cc1)CS2,-6,-3,0,-5,-2,14
CCOC(=O)C(C)Sc1nc2c(c(-c3cccs3)c1C#N)CCC2 (configuration not stated),-5,x,0,-7,4,6
COc1ccc(C(=O)NNC(=S)NC(=O)c2ccc(F)cc2)cc1Br,1,57,0,2,4,x
O=C(Nc1ccccc1)N(Cc1ccccc1)C1=NCCS1,-2,99*,0,-5,-2,18
COc1ccccc1N1C(=O)CC(Sc2n[nH]c(-c3cccc(C)c3)n2)C1=O (configuration not stated),-5,99*,0,31,5,81*
CCN1CCSc2ccc(C(=O)NCc3cccc(Br)c3)cc21,2,18,0,4,4,33
SMILES,A3A deaminase,ALR H2O2 inh,aDG glyco up,A3G deaminase,rCAG binder,PHOSPHO1 block
CCc1cc2c(SCC(=O)N3CCN(C(=O)c4cccs4)CC3)ncnc2s1,x,x,0,x,1,x
CCn1c(CC(=O)Nc2ccc(C)cc2)nnc1SCC(=O)N1CCN(c2ccccc2)CC1,-1,89*,0,-4,1,14
COc1cc(C=NNC(=O)c2ccc(NS(=O)(=O)c3cccs3)cc2)cc(Br)c1O,-4,78*,0,-7,10,x
O=C(CNS(=O)(=O)c1ccccc1)N/N=C/c1ccc(O)cc1,-3,99*,0,-13,1,-9
Cc1ccc(S(=O)(=O)N2CCN(C(=O)CCC(=O)Nc3ccc(Br)c(C)c3)CC2)cc1,x,x,0,x,8,x
COc1ccc(NC2CC(=O)N(C(C)C)C2=O)cc1 (configuration not stated),-3,9,0,-4,5,0
CCCNC(=O)CSCc1nc(-c2ccc(SC)cc2)oc1C,-3,99*,0,-9,-8,0
Cc1nc(N/N=C/c2ccccn2)sc1C,x,97*,x,x,1,-9
COc1ccccc1COC(=O)c1cccc(S(=O)(=O)N(C)Cc2ccccc2)c1,x,x,x,x,7,x
CCCCNC(=O)CC1N=C2c3ccccc3N=C(SCC(=O)Nc3cccc(OC)c3)N2C1=O (configuration not stated),3,84*,0,-1,1,26
COc1ccc(N=C2S/C(=C\c3ccc(OCC(=O)O)cc3)C(=O)N2CCc2c[nH]c3ccccc23)cc1,2,x,0,-1,68*,-104
O=C1CC(=O)N(Cc2ccco2)C(=S)N1,99,74,0,93,x,89*
O=C(O)CN1C(=O)/C(=C\c2cccc(OC(=O)c3ccco3)c2)SC1=S,-2,21,0,-6,28,-13
Cc1[nH]c2ccc(C(=O)OCCN(C)C)cc2c1C,-1,x,0,-4,-3,56
COCCNC(=O)C1(C)CCCN(CCSc2ccccc2)C1 (configuration not stated),x,x,0,x,0,x
CC(C)CCOc1ccc(NC(=O)C2OC3OC(C)(C)OC3C3OC(C)(C)OC23)cc1 (configuration not stated),0,-4,0,-4,-2,49
COc1cccc(C(=O)Nc2cc(Cl)c(O)c(Cl)c2)c1,0,89*,1,-5,1,28
O=C1C(=C2CCCCC2)SC(=S)N1Cc1ccco1,0,43,0,-7,19,70*
C=CCn1c(N)c(C(=O)Nc2ccccc2OC)sc1=S,-1,98*,0,-4,3,21
CCOc1ccc(NC(=O)CSc2nnc(C34CC5CC(CC(C5)C3)C4)n2C)cc1,2,-14,0,0,-4,20
c1ccc(CNc2ccc(N3CCOCC3)cc2)cc1,-6,99*,0,-4,7,x
Cn1c2ccccc2c2cc(/C=N/NC(=O)c3ccc(O)cc3O)ccc21,-4,-2,0,-4,x,14
COc1ccc(N2CCN(C(=O)CCNC(=O)Cn3ccc4ccccc4c3=O)CC2)cc1,-1,85*,0,-3,-7,-23
CC(C)C[C@H]1COc2cccc(N3CCCC3)c2S(=O)(=O)N1,x,x,x,x,1,x

# Assay outcomes: PubChem, several laboratories
